# SMN2 splice up: SMN2 splice variant enhancement; HEK293 SMN2-luciferase splicing reporter, luminescence, 30-36 h; Potency, µM (titrated, usually from 46.1 µM), actives largely listed as activators; 210,000 compounds, 2.8% hits; also: nearly all actives have a fitted effect of over 55% in size
#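 HEK293 cells carry an SMN2 minigene-luciferase reporter in which exon 7 inclusion puts luciferase in frame. Cells were seeded at 2000 cells/well, attached for 10-12 hours, then exposed to compounds for 30-36 hours at 37C before ONE-Glo luminescence.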
# Rab9 promoter act: Rab9 promoter activation; Huh7 Rab9 promoter-luciferase reporter, luminescence, 24 h; 320,000 compounds, 2.8% hits; Potency, µM (series often up to 9.22 µM), actives largely listed as activators; AID 485297; also: nearly all actives have a fitted effect of over 60% in size
#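 Huh7 reporter line, Rab9 promoter upstream of luciferase. Compound exposure 24 h at 37 °C in reduced-serum medium with 10% FBS. Read-out: luminescence.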
# ELG1 genotox: induces genotoxicity in HEK293T cells with luciferase-tagged ELG1 | HEK293T ELG1-luciferase reporter, luminescence, 16 h | 330,000 compounds, 1.3% hits | Potency, µM (doses to about 46 µM), actives largely listed as activators; also: nearly all actives have a fitted effect of over 60% in size
#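 Step 1: seed 2,000 HEK293T ELG1-luciferase cells per well. Step 2: add compound or DMSO, incubate 16 hr at 37 °C. Step 3: ONE-Glo, 30 min at room temperature, read luminescence.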
# NPC1 prom act: NPC1 promoter activation; Potency, µM (series often up to 9.22 µM), hits mostly activators; 320,000 compounds, 2.4% hits; Huh7 NPC1 promoter luciferase reporter, 24 h; AID 485313; also: nearly all actives have a fitted effect of over 60% in size
#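 Readout is luciferase luminescence, reflecting NPC1 promoter activation in stably transfected Huh7 cells after 24 h compound exposure at 37 °C in reduced-serum medium with 10% FBS.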
# FLuc modulator: counter-screen for miR-21 project: firefly luciferase inhibitors or activators; P08659; purified FLuc, Km substrates, luminescence inhibition; Potency, µM (titrated, usually from 57.5 µM), usual class: inhibitors; 360,000 compounds, 6.9% hits; AID 588342; also: nearly all actives have a fitted effect of over 55% in size
# Target sequence (P08659 whole entry, looked up): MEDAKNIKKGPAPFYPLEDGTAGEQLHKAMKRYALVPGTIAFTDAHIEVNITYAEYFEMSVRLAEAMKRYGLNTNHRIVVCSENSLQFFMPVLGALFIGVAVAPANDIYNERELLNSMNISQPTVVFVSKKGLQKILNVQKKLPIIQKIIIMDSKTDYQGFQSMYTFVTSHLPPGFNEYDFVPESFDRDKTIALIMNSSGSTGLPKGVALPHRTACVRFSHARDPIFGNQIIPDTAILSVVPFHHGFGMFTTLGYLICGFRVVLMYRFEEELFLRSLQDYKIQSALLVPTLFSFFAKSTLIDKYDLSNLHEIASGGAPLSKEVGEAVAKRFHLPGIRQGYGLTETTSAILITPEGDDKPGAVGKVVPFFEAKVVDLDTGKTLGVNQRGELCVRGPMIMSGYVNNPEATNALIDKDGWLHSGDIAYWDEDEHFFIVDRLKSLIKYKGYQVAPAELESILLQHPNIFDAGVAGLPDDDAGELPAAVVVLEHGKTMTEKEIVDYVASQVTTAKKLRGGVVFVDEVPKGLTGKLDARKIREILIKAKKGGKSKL
#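 Purified P. pyralis luciferase (10nM final) with 10uM D-luciferin and 10uM ATP (Km levels) in 50mM Tris acetate pH 7.5, 10mM Mg acetate, 0.01% Tween-20, 0.05% BSA; qHTS 6-point titration, ~60 µM downward; luminescence read.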
# ELG1 DNA repair: inhibitors of ELG1-dependent DNA repair in HEK293T cells | Potency, µM (titrated, usually from 46.1 µM), hits mostly inhibitors | 330,000 compounds, 2.3% hits | AID 504467 | HEK293T ELG1-luciferase reporter, luminescence, 16 h; DNA damage induced by 5-fluorouridine; also: nearly all actives have a fitted effect of over 55% in size
#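 Luminescence from the luciferase reporter, measured 30 min after ONE-Glo reagent at room temperature, was the read-out. Beforehand, 2,000 cells per well were exposed for 16 hr at 37 °C to 5-fluorouridine together with compound or vehicle.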
# Numbers stand for hits; 0 = inactive; ? = inconclusive; - = no result given; [ ] = remark or other dose. Rows were chosen to be rich in hits. Some 9.4% of all compounds tested hit in one or more screens of this group. Calls follow the shape of the dose curve; as a rule, active = well fitted curve in the direction sought with a large enough effect; inconclusive = small, poorly fitted or top-dose-only effect, or another doubt; inactive = no such curve, though single readings can be large; an effect the other way counts as inactive or inconclusive.
SMILES,SMN2 splice up,Rab9 promoter act,ELG1 genotox,NPC1 prom act,FLuc modulator,ELG1 DNA repair
O=C(COc1ccc(CO)cc1)Nc1ccc(F)cc1,0,0,?,0,0,?
O=C(Nc1cc(Sc2ccccn2)cc([N+](=O)[O-])c1)c1cccc(Cl)c1,-,0,0,0,0,6.51µM
Cc1ccc2onc(CC(=O)Nc3ccc(C(C)C)cc3)c2c1,-,-,-,-,0,-
CCc1ccc(NC(=O)c2cnn3ccccc23)cc1,1.78µM,0.112µM,0.184µM,0.316µM,0.338µM,?
Cc1ccc2nc(-c3ccc(NC(=O)COc4ccc(Br)cc4Br)cc3)sc2c1,2.8µM,-,-,-,2.1µM,-
O=C(/C=C/c1ccc(Cl)cc1Cl)OCC(=O)N1CCCC1,-,0,0,0,15µM,?
COc1cccc(CN(C(=O)Cc2c[nH]c3ccccc23)C(C(=O)NC2CCCCC2)c2ccc(C)o2)c1 (centres undefined),0,0,0,0,0,18µM
CCOC(=O)N1CCN(C(=O)c2nc3ccccc3s2)CC1,?,0,?,0,19µM,?
CCOC(=O)c1cccc(NC(=O)Nc2c(C)n(C)n(-c3ccccc3)c2=O)c1,0,-,-,-,0,-
COC(=O)Cc1ccc(NC(C)=O)cc1,-,0,0,0,0,0
Cc1ccccc1Nc1c(-c2c[nH]c3ccccc23)nc2cccc(C)n12,11µM,-,-,-,0,-
COc1ccc(-c2nnc(SCC(=O)Nc3ncc(C)s3)n2-c2ccccc2)cc1OC,0,0,0,0,0,21µM
Cc1cccc(Nc2nc(NCc3ccco3)c3ccccc3n2)c1,0,0,0,0,?,?
CC(C)(C)c1csc(NC(=O)c2cccs2)n1,-,3.5µM,?,3.2µM,11µM,?
CCN1CCc2c(C#N)c(NCc3ccccc3)nc(N(CC)CC)c2C1,-,0,0,0,0,0
CCOc1ccc(C(=O)CSc2nnc(N)s2)cc1,0,3.16µM,?,2.51µM,13.5µM,?
CCC1CCCCN1S(=O)(=O)c1ccc(NC(=O)c2snnc2C)cc1 (centres undefined),-,0,0,0,0,?
O=C(N/N=C/c1ccncc1)c1cc2ccccc2cc1O,-,0,?,0,7.6µM,0
Cc1ccn(CCC(=O)Nc2ccc3c(c2)OCO3)n1,-,0,0,0,0,0
COc1cccc(NC(=O)CSc2nnc(CNC(=O)c3ccccc3)n2C)c1,0,-,-,-,?,-
O=C1N/C(=N/N=C/c2ccc(F)cc2)SC1c1ccccc1 (centres undefined),-,0,0,0,15µM,0
c1cncc(Nc2nc(-c3ccncc3)cs2)c1,0,0,0,0,?,0
CCN(CC(=O)Nc1ccccc1C(F)(F)F)C(=O)c1oc2ccc(OC)cc2c1C,-,0,?,0,17µM,?
COc1ccc(C(=O)C2CCCN(C(=O)c3noc4c3CCCC4)C2)cc1F (centres undefined),-,0,0,0,0,?
C/C(=N\NC(=O)c1cc(O)ccc1O)c1cccc(NC(=O)c2ccc(Cl)cc2)c1,-,0,0,?,1.1µM,?
SMILES,SMN2 splice up,Rab9 promoter act,ELG1 genotox,NPC1 prom act,FLuc modulator,ELG1 DNA repair
Cc1ccn2c(=O)cc(COc3ccc(NC(=O)COc4ccccc4)cc3)nc2c1,-,-,-,-,0,-
O=C(NC[C@H](O)c1ccccc1)c1ccccc1,14µM,-,-,-,-,-
Cc1cc(C)n(Cc2ccc(NC(=O)c3nn(C)cc3[N+](=O)[O-])cc2)n1,0,0,0,0,0,?
CCOc1ccccc1NC(=O)N1CCc2c(sc3c2CCCC3)C1c1ccccc1 (centres undefined),-,-,-,-,0,-
CN1CCN(Cc2nc3cccc4c3c([n+]2[O-])-c2ccccc2-4)CC1,0[9.22 µM],-,-,-,-,-
COc1ccc(-c2cc3c(=O)n(CC(=O)N4CCN(C)CC4)ncn3n2)cc1,-,5µM,?,?,2.4µM,?
O=C(CCc1nnc(CCCCc2ccccc2)o1)NCCN1CCOC1=O,-,0,0,0,16.9µM,0

# Compound activity (PubChem BioAssay)
